# KCNQ2 enhance: KCNQ2 (rat) channel potentiation; O88943; CHO-K1 KCNQ2, FluxOR thallium flux fluorescence; active compounds read high; B-score at 10 µM; 310,000 tested, 0.54% active; AID 2239;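 active means fluorescence ratio B-score at least 3 SD of library B-scores, with initial fluorescence B-score within 3 of them, cut at about 5.3 in these data; same plate scores as AID 2156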;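 further: B-score of peak minus minimum over baseline fluorescence ratio after K+ and Tl+ stimulus; positive B-score means potentiation of KCNQ2 with more thallium influx and brighter signal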
# Target sequence (O88943 whole entry, looked up): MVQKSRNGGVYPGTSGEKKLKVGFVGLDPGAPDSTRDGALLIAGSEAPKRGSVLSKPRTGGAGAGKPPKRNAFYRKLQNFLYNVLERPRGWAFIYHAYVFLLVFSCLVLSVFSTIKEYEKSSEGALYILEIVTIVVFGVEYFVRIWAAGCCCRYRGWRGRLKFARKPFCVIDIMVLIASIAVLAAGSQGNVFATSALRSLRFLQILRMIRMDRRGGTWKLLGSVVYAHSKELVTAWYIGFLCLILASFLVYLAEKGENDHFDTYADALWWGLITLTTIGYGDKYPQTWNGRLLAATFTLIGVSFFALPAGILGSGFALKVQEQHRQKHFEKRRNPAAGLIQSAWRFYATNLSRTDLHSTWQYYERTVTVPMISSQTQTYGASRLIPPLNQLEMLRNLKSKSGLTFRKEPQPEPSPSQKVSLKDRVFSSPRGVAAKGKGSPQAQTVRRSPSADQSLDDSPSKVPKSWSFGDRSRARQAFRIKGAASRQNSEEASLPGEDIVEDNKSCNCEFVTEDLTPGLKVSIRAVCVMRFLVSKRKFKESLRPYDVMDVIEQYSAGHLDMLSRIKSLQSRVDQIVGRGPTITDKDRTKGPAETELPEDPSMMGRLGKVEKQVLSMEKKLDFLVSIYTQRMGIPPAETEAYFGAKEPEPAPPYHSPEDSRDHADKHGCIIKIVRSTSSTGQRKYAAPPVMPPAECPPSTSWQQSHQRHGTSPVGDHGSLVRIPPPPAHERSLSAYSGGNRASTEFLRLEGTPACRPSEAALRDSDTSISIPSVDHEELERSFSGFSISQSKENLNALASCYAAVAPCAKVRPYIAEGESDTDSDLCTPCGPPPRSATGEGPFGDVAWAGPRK
# KCNQ2 inh: KCNQ2 (rat) channel inhibition | AID 2156 | 310,000 tested, 1.1% active | O88943 | B-score at 10 µM | CHO-K1 KCNQ2, FluxOR thallium flux, 20 min; active compounds read low;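 active means fluorescence ratio B-score at most minus 3 library SDs, with starting brightness B-score within 2 library SDs, cut at about -5.5 in these data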
# Kir21 conf inh: confirmation of mouse Kir2.1 potassium channel inhibitors. shares compounds with KCNQ2 enhance. Kir2.1-expressing cells, FluxOR thallium flux fluorescence; active compounds read low. Tl flux remaining, % of negative control (active compounds read low), % at 10 µM. 2,300 tested, 41% active;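 active means Primary-screen hit whose thallium flux fell at least 3 control SD below untreated wells in both duplicates, with normal baseline fluorescence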;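 further: 0% = blank wells without stimulus and 100% = stimulated no-compound controls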
# HEK293 ctr: alters thallium flux in parental HEK293 cells, Kir2.1 counter-screen. shares compounds with KCNQ2 enhance. FluxOR thallium flux fluorescence; 0% = unstimulated blank wells. FluxOR signal as % of negative control (100 = no effect), % at 10 µM. 2,300 tested, 19% active. AID 2105;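 active means dye signal at least 3 control SD above or below untreated wells in both duplicates, raw fluorescence within 3, either direction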;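 further: percent is based on the flux ratio of peak minus minimum fluorescence over baseline F0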
# CHO-K1 Tl ctr: alters thallium flux in parental CHO-K1 cells, KCNQ2 counter-screen | AID 2282 | FluxOR thallium flux fluorescence; zero = vehicle mean+3SD, 100% = vehicle-minus-blank window | 1,200 tested, 43% active | activity increase over 3SD of controls, % at 10 µM | shares compounds with KCNQ2 enhance;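 active means signal rise of at least 3 SD above the untreated control mean, in both duplicate wells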;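 further: counter screen of KCNQ2 potentiator hits so any rise reflects channel-independent effects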
# KCNQ1 pot spec: human KCNQ1 counter-target activity of KCNQ2 potentiators; activation over 3SD threshold, % at 10 µM; 1,200 tested, 28% active; shares compounds with KCNQ2 enhance; CHO KCNQ1 stable, FluxOR thallium flux fluorescence; beyond 3SD, as % of vehicle-control signal;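 active means fluorescence ratio rise of at least 3 SD of vehicle wells above their mean, in both replicate wells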;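 further: 0% = vehicle mean plus 3 SD and 100% = vehicle minus unstimulated blank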
# KCNQ2 pot conf: rat KCNQ2 channel potentiator confirmation; shares compounds with KCNQ2 enhance; CHO-KCNQ2 cells, FluxOR thallium flux fluorescence; potentiation, less the hit threshold, % at 10 µM; 1,200 tested, 68% active;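 active means fluorescence ratio rising 3 SD or more over the vehicle control mean in both replicates, plus primary screen hit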;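 further: peak minus minimum thallium fluorescence divided by baseline after K/Tl stimulus; 0% = vehicle mean plus 3 SD and 100% = vehicle minus unstimulated blank difference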
# Kir2-1 sel: mouse Kir2.1 off-target activity of KCNQ2 potentiators | shares compounds with KCNQ2 enhance | HEK293 Kir2.1, FluxOR thallium flux fluorescence | activity over 3SD threshold, % at 10 µM | 1,200 tested, 2% active;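 active means fluorescence ratio rise of at least 3 SD above the vehicle-control mean, seen in both replicates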;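 further: 0% = vehicle mean plus 3 SD and 100% = vehicle minus no-stimulus blank window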
# KCNQ2 W236L pot: KCNQ2 potentiators acting on retigabine-insensitive rat KCNQ2 W236L mutant; current increase over 3SD of negative controls (%), active compounds read high, % at 25 µM; 940 tested, 10% active; shares compounds with KCNQ2 enhance; CHO KCNQ2-W236L, automated patch clamp current;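 active means current increase at least 3 SD of the untreated controls above them in both duplicate recordings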
# Active calls of the source: *; i = inactive; . = not tested or not shown. In the library only some 1.6% were active in any assay of this set; here they are far more common.
SMILES,KCNQ2 enhance,KCNQ2 inh,Kir21 conf inh,HEK293 ctr,others
CN(C)CCN(C)Cc1ccccc1Sc1cccc2ccccc12,.,i,.,.,
O=C(OCc1ccccn1)c1ccc(COc2ccc3ccccc3c2)o1,5.4*,i,i,i,CHO-K1 Tl ctr=-14;KCNQ1 pot spec=-8;KCNQ2 pot conf=-19;Kir2-1 sel=-22
CC1(C)Cc2cccc(OCC(=O)NCCOc3ccccc3)c2O1,.,i,.,.,
CCCCCCCCCOC(=O)C(CC(=O)O)N1CCOCC1 (stereo not given),.,i,.,.,
COc1ccc(C)cc1S(=O)(=O)NCCN1CCOCC1,.,i,.,.,
Nc1nn(S(=O)(=O)c2cccc3nsnc23)cc1-c1ccc(Br)cc1,8*,i,i,i,CHO-K1 Tl ctr=-12;KCNQ1 pot spec=8.4*;KCNQ2 pot conf=-17;Kir2-1 sel=-37
COc1ccc(C(=O)N2CCn3c2nc2ccccc23)cc1,.,i,.,.,
Cc1ccc(-c2cnc(C3CC3)o2)cc1S(=O)(=O)Nc1ccccc1,.,i,.,.,
CCC(NC(=S)NC1CCCCC1)c1ccc(C)cc1 (stereo not given),22*,i,i,i,CHO-K1 Tl ctr=-6;KCNQ1 pot spec=-15;KCNQ2 pot conf=71*;Kir2-1 sel=-46;KCNQ2 W236L pot=i
COc1cc(OC)cc(C(=O)NCCCCNC(=O)c2cc(OC)cc(OC)c2)c1,0.22,i,.,.,
CC1CCCCC1NC(=O)C1CCN(S(=O)(=O)c2cccc3nonc23)CC1 (stereo not given),0.25,i,.,.,
Cc1c(NC(=O)C(C)OC(=O)c2ccc(NC(=O)CC#N)cc2)c(=O)n(-c2ccccc2)n1C (stereo not given),.,i,.,.,
Cc1ccc(NC(=O)CSCC(=O)Nc2ccccc2N2CCCC2)cc1,1.4,i,74%*,74%*,
O=C(O)C1C2C=CC(C2)C1C(=O)Nc1ccc(Cl)c(Cl)c1 (stereo not given),0.11,i,.,.,
N#Cc1c(-c2cccs2)nc(SCc2ccc(Cl)cc2)[nH]c1=O,6.1*,i,i,60%*,CHO-K1 Tl ctr=4.4*;KCNQ1 pot spec=18*;KCNQ2 pot conf=15*;Kir2-1 sel=-24;KCNQ2 W236L pot=i
O=C(NC(=S)N(Cc1ccccc1)Cc1ccccc1)c1ccccc1F,11*,i,i,218%*,CHO-K1 Tl ctr=110*;KCNQ1 pot spec=-1;KCNQ2 pot conf=22*;Kir2-1 sel=-40;KCNQ2 W236L pot=i
O=C(Nc1cc(Cl)cc(Cl)c1)C1CCCC1,1.1,i,.,.,
Cc1ccc(N(CC(=O)Nc2c(C)cccc2C)S(C)(=O)=O)cc1,0.23,i,.,.,
Cc1cc(Br)ccc1OCCNCc1ccccc1,.,i,25%*,i,
CCOc1ccc(C2C([N+](=O)[O-])=C(C)N(C)C(=O)N2C)cc1OC (stereo not given),0.68,i,.,.,
O=C(C[n+]1ccccc1)N/N=C/c1ccco1,0.64,i,.,.,
Cc1nc2scc(-c3ccccc3)c2c(=O)n1N=C1C=CC(=O)C=C1,.,i,62%*,51%*,
CSc1ccc(CN(C)C(C)C(=O)NCc2ccccc2)cc1 (stereo not given),.,i,34%*,i,
NS(=O)(=O)c1ccc(CCNC(=O)c2ccc(OCC3CCCO3)cc2)cc1 (stereo not given),0.22,i,.,.,
CCOc1ccc(NS(=O)(=O)c2ccc(NC(C)=O)c(OC)c2)cc1,.,i,.,.,
CCN(C(=O)c1cccnc1SC)C12CC3CC(CC(C3)C1)C2,0.09,i,.,.,
O=C(c1ccncc1)N(c1ccc2oc3c(c2c1)CCCC3)S(=O)(=O)c1cccc([N+](=O)[O-])c1,.,i,.,.,
CCCOc1ccc(C(=O)N(Cc2cccs2)C2CCS(=O)(=O)C2)cc1 (stereo not given),1.9,i,.,.,
c1ccc(C2=NNC(c3ccccn3)=NN2)nc1,.,i,.,.,
